# The supplement of paper PMC6555819
# Key:
# Experiment in all cases: PBM binding z-score (relative to random genomic background probes); higher = stronger binding; sequences stand for … in GC…GCGATTGACAGCGTAGAATGAAGG
# [1] = test system: PPARg:RXRa DBDmut IVT, anti-RXR (DBD mutation: RXRa K156A/R161A, NR concentration 270 nM, RXRa partner concentration 90 nM)
# In short: (§1)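 Custom Agilent 4×180K protein-binding microarrays carried double-stranded probes. Their 34-nt variable regions held direct-repeat seeds, single-nucleotide variants, half-site ablations and random human genomic background sequences. Arrays were incubated 1 h with ligand-free nuclear receptor dimers in PBS pH 7.4, 2% milk, 0.02% Triton X-100, 1 mM DTT, 0.2 mg/mL BSA and 0.4 mg/ml salmon testes DNA. Antibodies against each partner (one per run) detected binding, and scanned fluorescence was regression-normalized. Binding z-scores use random background probes as reference.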
# [2] = test system: PPARg:RXRa IVT, anti-PPARg (NR concentration 270 nM, RXRa partner concentration 90 nM)
# In short: as §1
# [3] = test system: PPARg DBDmut:RXRa IVT, anti-PPARg (DBD mutation: PPARg1 K132A/R137A, NR concentration 270 nM, RXRa partner concentration 90 nM)
# In short: as §1
# [4] = test system: PPARg DBDmut IVT, anti-PPARg (DBD mutation: PPARg1 K132A/R137A, NR concentration 270 nM)
# In short: as §1
# [5] = test system: PPARg homodimer (NR concentration 180 nM)
# In short: as §1
# [6] = test system: PXR:RXRa (NR concentration 270 nM, RXRa partner concentration 90 nM)
# In short: as §1
# [7] = test system: PXR homodimer (NR concentration 270 nM)
# In short: as §1
# [8] = test system: RARa:RXR (NR concentration 270 nM, RXRa partner concentration 90 nM)
# In short: as §1
# [9] = test system: RARa homodimer (NR concentration 270 nM)
# In short: as §1
# [10] = test system: RARb:RXRa (NR concentration 270 nM, RXRa partner concentration 90 nM)
# In short: as §1
# [11] = test system: RARb homodimer (NR concentration 270 nM)
# In short: as §1
# [12] = test system: RARg:RXRa (NR concentration 270 nM, RXRa partner concentration 90 nM)
# In short: as §1
# [13] = test system: RARg homodimer (NR concentration 270 nM)
# In short: as §1
# [14] = test system: RXRa DBDmut IVT, anti-RXR (DBD mutation: RXRa K156A/R161A, NR concentration 90 nM)
# In short: as §1
# [15] = test system: RXRa homodimer (NR concentration 180 nM)
# In short: as §1
# [16] = test system: THRa:RXRa (NR concentration 90 nM, RXRa partner concentration 90 nM)
# In short: as §1
# [17] = test system: THRa homodimer (NR concentration 90 nM)
# In short: as §1
# [18] = test system: VDR homodimer (NR concentration 270 nM)
# In short: as §1
Sequence,PBM binding z-score [1],PBM binding z-score [2],PBM binding z-score [3],PBM binding z-score [4],PBM binding z-score [5],PBM binding z-score [6],PBM binding z-score [7],PBM binding z-score [8],PBM binding z-score [9],PBM binding z-score [10],PBM binding z-score [11],PBM binding z-score [12],PBM binding z-score [13],PBM binding z-score [14],PBM binding z-score [15],PBM binding z-score [16],PBM binding z-score [17],PBM binding z-score [18]
CCTACTGGGCCAAAAAGGTCAATGATGCCGATAA,3.37,4.64,0.0987,-0.775,2.6,3.47,0.909,3.89,0.262,4,4.77,4.33,4.09,-0.0473,4.06,3.06,0.77,0.956
TCGAGTAGGTTACCAATGGGGCATGCAGCTTTCT,2.81,2.63,-0.851,-0.804,0.0945,0.0825,-0.874,0.433,-0.816,0.932,0.595,1.02,0.374,0.239,0.609,0.0319,-0.807,-0.473
ATACCAAGGTGATCGTGAGGTCGTTGGTACTAAC,0.259,1.28,-0.235,-0.0791,0.658,2.89,0.856,2.43,-0.116,1.43,1.55,2.1,0.722,0.424,1.5,3.39,2.22,2.96
ATCTCTAGGTAAAGTTCAGTGAGAGATCGATAGA,2.11,2.62,1.04,0.672,1.57,1.77,1.52,1.01,0.975,2.58,2.43,1.84,2.47,1.21,1.06,1,0.0803,1.28
TGAATGAGGGTATAAGATCAGGGAACGTTGCAAA,0.322,0.573,0.938,0.423,0.497,0.178,0.202,0.234,-0.0465,0.303,-0.0361,0.617,0.546,-0.155,0.383,0.461,-0.277,0.159
ATATGTAGGTTATCTGGTCATTCAGTTTGCGCAT,7.43,7.03,4.79,3.41,2.41,1.26,1.14,0.738,1.75,1.42,1.34,1.39,1.15,1.08,1.46,0.737,0.562,1.07
GCGAGTTGGTCAGTAAAAGGTCACACACCGGTCG,0.617,2.26,0.948,-0.184,4.06,5.14,1.31,5.93,2.5,4.33,5.05,5.52,4.95,1.34,5.54,3.47,1.74,2.27
CAAACTAGGTCAATAGGTCAAAGTCCGCTTCCCG,8.58,8.3,2.88,0.687,6.16,4.57,0.894,6.73,3.02,5.04,5.26,7.95,6.55,2.03,6.54,3.62,1.05,2.03
CCTCGGAGGACAACAGGAGGTCAGGGCTGCCAGA,-0.161,0.479,-0.962,-1.94,1.52,2.11,0.134,2.83,0.694,3.01,3.69,3.63,3.49,-0.237,2.24,2.96,1.34,0.949
CCAGACTGGTGAGAAGGTAACTCAGCCTCGATTA,-0.548,-0.378,-1.06,-0.669,0.4,-0.321,-0.553,-0.228,-0.0331,-0.455,-0.313,-0.398,-0.424,-0.127,-0.237,-0.0936,-0.27,-0.352
TCATATAGGGAAAGGTGAAAGTCGAACGATATGA,2.4,2.31,0.712,0.709,0.702,0.972,0.00313,1.74,0.496,1.78,1.48,1.49,1.17,0.835,2.02,1.01,-0.407,-0.12
TCAGACAGGTGAAGGTAACTCAAGTACGCAGTCG,2.91,0.867,0.154,-0.232,0.845,0.794,0.336,0.988,0.423,1.14,0.996,0.573,0.747,1.54,1.13,1.68,0.516,0.389
ATCGAAAGGCCGAGGTGAGTATAGAGAAAGGGAA,-0.777,0.581,-0.257,0.0911,0.14,-0.348,0.0633,0.0364,-0.273,1.53,0.669,0.835,1.25,-0.863,0.294,0.936,0.0762,-0.433
TCAGACAGCTGAAGGTAACTCAGGTACGCAGTCG,1.6,-0.656,-0.951,-0.614,-1.05,0.139,-0.874,0.392,-0.741,-0.0591,-0.661,-0.115,-0.24,0.764,0.413,1.05,-0.685,-0.186
TCTATTAGTTGAAGGGCTACCGACGAGTCCGTTT,2.41,0.0404,0.251,-0.451,1.24,0.647,0.375,0.611,1.16,0.525,0.0763,0.0303,0.0781,1.63,0.354,-0.151,-0.0569,1.04
TGAATGAGGTTATAAAATCAGGGAACGTTGCAAA,0.257,1.47,1.21,0.504,0.289,0.62,-0.104,0.96,-0.0179,0.918,0.0245,1.01,0.843,0.43,1.44,1.56,-0.0954,0.227
